Results filed as inconclusive are left out. Activity calls are given as the source filed them. The calls were made as follows, unless noted: active = hit-call score of the fitted dose curve at least 0.9, where 1 is the maximum; inactive = score below 0.9.
Key:
[1] = ATG_Sox_CIS: Attagene CIS-FACTORIAL HepG2 Assay for human SRY-box transcription factor (SOX) (AID 2282960); settings: HepG2 Attagene cis-factorial SOX reporter, mRNA; actives raise or lower the signal
Outline: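 HepG2 cells transiently transfected with multiple cis-regulated reporter units, then dosed for 24 h. Reporter mRNA quantified by RT-PCR, fluorescent labelling, HpaI digestion and capillary electrophoresis; bidirectional fit versus DMSO.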

[2] = ATG_SREBP_CIS: Attagene CIS-FACTORIAL HepG2 Assay for human Sterol Regulatory Element Binding (SREBP) (AID 2282962); settings: HepG2 Attagene cis-factorial SREBP reporter, mRNA; actives raise or lower the signal
Outline: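 HepG2 cells transiently transfected with multiplexed cis-element reporter units report endogenous transcription factor activity. After 24 h of chemical exposure, reporter mRNA was quantified by RT-PCR, 6-FAM labelling, HpaI digestion and capillary electrophoresis; bidirectional fits used DMSO as baseline.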

[3] = target: Signal transducer and activator of transcription 3 (Homo sapiens) (UniProt P40763); assay: ATG_STAT3_CIS: Attagene CIS-FACTORIAL HepG2 Assay for human Signal Transducer and Activator of Transcription 3 (STAT3) (AID 2282963); settings: HepG2, Attagene cis-factorial STAT3 reporter transcription; actives raise or lower the signal
Outline: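 HepG2 cells transiently transfected with cis-element-driven multiple reporter transcription units; after 24 h chemical exposure, reporter mRNA measured by RT-PCR, 6-FAM primer-extension labelling, HpaI digestion and capillary electrophoresis. Bidirectional fitting versus DMSO baseline.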

[4] = ATG_TA_CIS: Attagene CIS-FACTORIAL HepG2 Assay for human TA Basal Promoter (AID 2282964); settings: HepG2 Attagene CIS-factorial TA basal promoter reporter; actives raise or lower the signal
Outline: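 Multiplexed mRNA reporter assay, HepG2, 24 h. Reporter cDNA amplified, 6-FAM primer-extended, HpaI-cut, CE-sized; DMSO = negative control and baseline.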

[5] = ATG_TAL_CIS: Attagene CIS-FACTORIAL HepG2 Assay for human TAL Basal Promoter (AID 2282966); settings: HepG2 Attagene cis-factorial TAL promoter reporter; actives raise or lower the signal;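 also: background control endpoint measuring basal TAL promoter reporter mRNA not a specific factor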
Outline: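 HepG2 cells were transiently transfected with promoter-driven multiplexed reporter units and dosed for 24 h. Reporter mRNA was measured by RT-PCR with capillary electrophoresis fluorescence; bidirectional fits used DMSO as baseline, serving as a background control.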

[6] = ATG_TGFb_CIS: Attagene CIS-FACTORIAL HepG2 Assay for human Transforming Growth Factor (TGF) (AID 2282967); settings: HepG2 Attagene CIS TGFb reporter, mRNA transcription; actives raise or lower the signal
Outline: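 Transcript-level reporter readout: HepG2 transfectants, 24 h exposure, RNA to cDNA, reporter-specific PCR, fluorescent primer extension, capillary sizing against ROX standards. Gain- or loss-of-signal relative to DMSO.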

[7] = ATG_VDRE_CIS: Attagene CIS-FACTORIAL HepG2 Assay for human Vitamin D Receptor Element (VDRE) (AID 2282968); settings: HepG2 VDRE cis-reporter transcription, actives raise or lower the signal
Outline: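 HepG2 cells transiently transfected with cis-element reporter units, dosed 24 h; reporter mRNA measured by RT-PCR, 6-FAM labeling, HpaI digestion and capillary electrophoresis. Activity fitted bidirectionally against DMSO baseline.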

[8] = target: Nuclear receptor subfamily 1 group I member 3 (Homo sapiens) (UniProt Q14994); assay: ATG_CAR_TRANS: Attagene TRANS-FACTORIAL HepG2 Assay for human Constitutive Androstane Receptor (CAR) (AID 2282969; active = hit-call score of the fitted dose curve at least 0.9, where 1 is the maximum;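 also: activators raise reporter mRNA above DMSO so AC50 marks induction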); settings: HepG2 Attagene TRANS-FACTORIAL CAR reporter
Outline: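 HepG2 cells transiently transfected with multiplexed GAL4-UAS reporter units expressing chimeric NR-Gal4 proteins; compound exposure 24 h. Reporter mRNA measured by RT-PCR, 6-FAM labelling, HpaI digestion and capillary electrophoresis; gain-of-signal fitted against DMSO baseline.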

[9] = target: Estrogen receptor (Homo sapiens) (UniProt P03372); assay: ATG_ERa_TRANS: Attagene TRANS-FACTORIAL HepG2 Assay for human Estrogen Receptor alpha (ERa) (AID 2282970; active = hit-call score of the fitted dose curve at least 0.9, where 1 is the maximum); settings: HepG2 Attagene TRANS ERa GAL4 reporter, mRNA
Outline: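 HepG2 cells transiently transfected with multiplexed GAL4-UAS reporter units; ERa activity read via exogenous chimeric NR-Gal4 protein. After 24 hour compound exposure, reporter mRNA measured by RT-PCR with 6-FAM labelling and capillary electrophoresis; gain-of-signal fitted relative to DMSO.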

[10] = ATG_M_19_TRANS: Attagene TRANS-FACTORIAL HepG2 Assay for M19 Transcription Factor (Internal Marker) (AID 2282974; active = hit-call score of the fitted dose curve at least 0.9, where 1 is the maximum); settings: HepG2 Attagene TRANS-FACTORIAL M19 internal marker reporter
Outline: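 HepG2 transiently transfected with GAL4-UAS multiplex reporter constructs, exposed 24 h; reporter RNA quantified by RT-PCR, 6-FAM labeling, HpaI digestion and capillary electrophoresis; internal background marker fitted upward versus DMSO.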

[11] = ATG_GAL4_TRANS: Attagene TRANS-FACTORIAL HepG2 Assay for GAL4 (Internal Marker) (AID 2282976; active = hit-call score of the fitted dose curve at least 0.9, where 1 is the maximum); settings: HepG2 Attagene TRANS GAL4 internal marker reporter
Outline: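 HepG2 cells transiently transfected with multiplexed GAL4-UAS reporter constructs were dosed for 24 h. Reporter mRNA was measured by RT-PCR, 6-FAM primer extension, HpaI digestion and capillary electrophoresis, and gain of signal was fitted relative to DMSO.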

[12] = ATG_TCF_b_cat_CIS: Attagene CIS-FACTORIAL HepG2 Assay for human T-Cell-Factor with beta-catenin (TCF/b-cat) (AID 2282965); settings: HepG2 TCF/beta-catenin cis-reporter transcription, actives raise or lower the signal
Outline: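 Using capillary electrophoresis as the read-out, labelled reporter cDNA fragments from transiently transfected HepG2 were sized and quantified. Exposure lasted 24 hours; activity in either direction was referenced to DMSO.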

[13] = target: Estrogen-related receptor gamma (Homo sapiens) (UniProt P62508); assay: ATG_ERRg_TRANS: Attagene TRANS-FACTORIAL HepG2 Assay for human Estrogen-Related Receptor gamma (ERRg) (AID 2282977; active = hit-call score of the fitted dose curve at least 0.9, where 1 is the maximum;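 also: hits increase reporter signal over DMSO so potencies reflect activators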); settings: HepG2 Attagene TRANS reporter, ERRg transactivation
Outline: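 Transient HepG2 transfectants, 24 h compound exposure, GAL4-UAS reporter mRNA by RT-PCR/6-FAM labelling/capillary electrophoresis; positive direction vs DMSO.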

[14] = target: X-box-binding protein 1 (Homo sapiens) (UniProt P17861); assay: ATG_Xbp1_CIS: Attagene CIS-FACTORIAL HepG2 Assay for human X-box Binding Protein 1 (XBP1) (AID 2282972); settings: HepG2 XBP1 cis-element reporter, Attagene multiplex; actives raise or lower the signal
Outline: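 HepG2 cells transiently transfected with cis-regulated multiple reporter transcription units; endogenous transcription factor activity measured 24 hours after chemical dosing. Reporter mRNA quantified by RT-PCR, 6-FAM primer extension, HpaI digestion and capillary electrophoresis; bidirectional fitting versus DMSO.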

[15] = target: Glucocorticoid receptor (Homo sapiens) (UniProt P04150); assay: ATG_GR_TRANS: Attagene TRANS-FACTORIAL HepG2 Assay for human Glucocorticoid Receptor (GR) (AID 2282978; active = hit-call score of the fitted dose curve at least 0.9, where 1 is the maximum;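 also: activators score as hits since higher reporter transcript over DMSO is fitted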); settings: HepG2 Attagene TRANS GR reporter, mRNA transcription
Outline: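 HepG2 cells transiently transfected with GAL4-UAS reporter units and exogenous GR-Gal4 chimera, dosed 24 h. Reporter mRNA by RT-PCR, FAM labeling, HpaI digest and capillary electrophoresis; gain-of-signal fit versus DMSO.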

[16] = target: Bile acid receptor (Homo sapiens) (UniProt Q96RI1); assay: ATG_FXR_TRANS: Attagene TRANS-FACTORIAL HepG2 Assay for Farnesoid X Receptor (FXR) (AID 2282979; active = hit-call score of the fitted dose curve at least 0.9, where 1 is the maximum;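 also: hits raise reporter mRNA above DMSO so AC50 marks FXR activation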); settings: HepG2 Attagene TRANS FXR-GAL4 reporter transcription
Outline: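 HepG2 cells transiently transfected with reporter constructs in which a chimeric FXR-GAL4 protein drives a GAL4-UAS reporter; 24 h compound exposure. Reporter mRNA measured by RT-PCR, FAM labelling, HpaI digestion and capillary electrophoresis; gain-of-signal versus DMSO.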

[17] = target: Oxysterols receptor LXR-alpha (Homo sapiens) (UniProt Q13133); assay: ATG_LXRa_TRANS: Attagene TRANS-FACTORIAL HepG2 Assay for human Liver X Receptor alpha (LXRa) (AID 2282980; active = hit-call score of the fitted dose curve at least 0.9, where 1 is the maximum); settings: HepG2 Attagene TRANS reporter, LXRa transactivation
Outline: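 HepG2 cells were transiently transfected with multiplexed reporter units driven by chimeric LXRa–GAL4 fusion proteins, then dosed for 24 h. Reporter mRNA was quantified by RT-PCR, fluorescent labelling and capillary electrophoresis; gain of signal fitted against DMSO baseline.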

[18] = target: Steroid hormone receptor ERR1 (Homo sapiens) (UniProt P11474); assay: ATG_ERRa_TRANS: Attagene TRANS-FACTORIAL HepG2 Assay for human Estrogen-Related Receptor alpha (ERRa) (AID 2282971; active = hit-call score of the fitted dose curve at least 0.9, where 1 is the maximum); settings: HepG2 Attagene TRANS reporter, ERRa transactivation
Outline: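 HepG2 cells transiently transfected with multiplexed GAL4-UAS reporter units reading chimeric ERRa-Gal4 activity; 24 h compound exposure. Reporter mRNA measured by RT-PCR, 6-FAM labelling, HpaI digest and capillary electrophoresis; gain of signal fitted versus DMSO baseline.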

Measured: AC50

Chain of Signal transducer and activator of transcription 3 (Homo sapiens) (P40763 whole entry, looked up): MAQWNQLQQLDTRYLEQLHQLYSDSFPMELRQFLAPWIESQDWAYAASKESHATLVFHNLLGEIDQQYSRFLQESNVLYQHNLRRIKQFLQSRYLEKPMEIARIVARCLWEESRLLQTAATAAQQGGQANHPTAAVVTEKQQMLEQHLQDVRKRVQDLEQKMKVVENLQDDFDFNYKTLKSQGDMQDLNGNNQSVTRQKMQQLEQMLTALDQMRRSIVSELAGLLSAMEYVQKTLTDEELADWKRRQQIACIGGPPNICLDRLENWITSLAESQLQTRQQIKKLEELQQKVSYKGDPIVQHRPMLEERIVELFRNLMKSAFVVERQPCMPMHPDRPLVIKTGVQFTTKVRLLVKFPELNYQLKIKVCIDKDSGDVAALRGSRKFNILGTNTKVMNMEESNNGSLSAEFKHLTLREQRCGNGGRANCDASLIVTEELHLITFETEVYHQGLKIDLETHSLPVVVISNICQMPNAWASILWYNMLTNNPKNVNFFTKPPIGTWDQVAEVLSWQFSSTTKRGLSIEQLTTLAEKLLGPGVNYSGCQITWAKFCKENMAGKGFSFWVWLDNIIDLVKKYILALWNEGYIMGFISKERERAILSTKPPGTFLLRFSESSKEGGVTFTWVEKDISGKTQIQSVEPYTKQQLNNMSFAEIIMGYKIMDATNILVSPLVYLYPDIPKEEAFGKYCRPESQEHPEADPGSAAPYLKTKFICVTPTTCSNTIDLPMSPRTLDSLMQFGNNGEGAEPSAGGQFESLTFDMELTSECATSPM
Chain of Estrogen-related receptor gamma (Homo sapiens) (P62508 whole entry, looked up, the tested form may be a part): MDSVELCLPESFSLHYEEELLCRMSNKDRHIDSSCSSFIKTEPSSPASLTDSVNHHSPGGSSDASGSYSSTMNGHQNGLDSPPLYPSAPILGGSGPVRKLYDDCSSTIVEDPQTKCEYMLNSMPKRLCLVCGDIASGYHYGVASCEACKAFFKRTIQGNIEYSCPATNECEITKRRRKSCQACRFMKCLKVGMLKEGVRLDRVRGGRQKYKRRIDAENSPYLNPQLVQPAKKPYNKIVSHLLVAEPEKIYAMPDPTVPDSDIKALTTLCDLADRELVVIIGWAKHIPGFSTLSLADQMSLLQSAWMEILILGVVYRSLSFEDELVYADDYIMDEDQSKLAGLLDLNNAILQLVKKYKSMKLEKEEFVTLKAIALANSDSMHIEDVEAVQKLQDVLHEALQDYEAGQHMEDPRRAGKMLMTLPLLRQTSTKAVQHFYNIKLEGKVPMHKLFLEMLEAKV
Chain of Steroid hormone receptor ERR1 (Homo sapiens) (P11474 whole entry, looked up, the tested form may be a part): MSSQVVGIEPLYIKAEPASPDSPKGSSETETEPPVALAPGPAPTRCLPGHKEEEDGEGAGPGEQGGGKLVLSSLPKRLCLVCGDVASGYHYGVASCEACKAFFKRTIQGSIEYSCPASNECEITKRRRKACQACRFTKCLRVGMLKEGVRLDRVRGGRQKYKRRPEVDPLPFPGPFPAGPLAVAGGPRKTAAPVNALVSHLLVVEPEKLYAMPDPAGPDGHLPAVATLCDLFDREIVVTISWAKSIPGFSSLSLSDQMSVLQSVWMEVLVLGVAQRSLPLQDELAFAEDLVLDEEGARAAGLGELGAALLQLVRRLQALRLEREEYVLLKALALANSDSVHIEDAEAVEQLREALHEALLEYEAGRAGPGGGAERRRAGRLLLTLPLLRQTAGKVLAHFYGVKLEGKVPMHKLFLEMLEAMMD
Chain of Oxysterols receptor LXR-alpha (Homo sapiens) (Q13133 whole entry, looked up, the tested form may be a part): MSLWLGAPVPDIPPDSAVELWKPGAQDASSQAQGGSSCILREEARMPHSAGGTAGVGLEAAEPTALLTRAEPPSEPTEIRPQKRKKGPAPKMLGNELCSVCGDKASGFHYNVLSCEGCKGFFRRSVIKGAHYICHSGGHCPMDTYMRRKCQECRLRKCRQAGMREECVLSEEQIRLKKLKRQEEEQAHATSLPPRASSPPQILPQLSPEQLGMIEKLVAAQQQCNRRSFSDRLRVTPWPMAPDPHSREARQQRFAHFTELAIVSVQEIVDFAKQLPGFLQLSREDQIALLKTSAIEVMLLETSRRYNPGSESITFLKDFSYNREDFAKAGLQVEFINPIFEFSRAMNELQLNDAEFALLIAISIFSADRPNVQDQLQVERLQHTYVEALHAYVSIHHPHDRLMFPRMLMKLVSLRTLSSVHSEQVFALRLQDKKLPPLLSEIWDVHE
Chain of X-box-binding protein 1 (Homo sapiens) (P17861 whole entry, looked up): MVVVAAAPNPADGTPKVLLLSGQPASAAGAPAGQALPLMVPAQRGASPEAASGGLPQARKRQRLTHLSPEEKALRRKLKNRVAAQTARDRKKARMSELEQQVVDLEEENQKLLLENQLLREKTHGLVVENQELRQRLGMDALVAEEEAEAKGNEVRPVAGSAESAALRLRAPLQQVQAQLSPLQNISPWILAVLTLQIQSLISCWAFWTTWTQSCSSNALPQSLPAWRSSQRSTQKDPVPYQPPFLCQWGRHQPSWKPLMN
Chain of Glucocorticoid receptor (Homo sapiens) (P04150 whole entry, looked up, the tested form may be a part): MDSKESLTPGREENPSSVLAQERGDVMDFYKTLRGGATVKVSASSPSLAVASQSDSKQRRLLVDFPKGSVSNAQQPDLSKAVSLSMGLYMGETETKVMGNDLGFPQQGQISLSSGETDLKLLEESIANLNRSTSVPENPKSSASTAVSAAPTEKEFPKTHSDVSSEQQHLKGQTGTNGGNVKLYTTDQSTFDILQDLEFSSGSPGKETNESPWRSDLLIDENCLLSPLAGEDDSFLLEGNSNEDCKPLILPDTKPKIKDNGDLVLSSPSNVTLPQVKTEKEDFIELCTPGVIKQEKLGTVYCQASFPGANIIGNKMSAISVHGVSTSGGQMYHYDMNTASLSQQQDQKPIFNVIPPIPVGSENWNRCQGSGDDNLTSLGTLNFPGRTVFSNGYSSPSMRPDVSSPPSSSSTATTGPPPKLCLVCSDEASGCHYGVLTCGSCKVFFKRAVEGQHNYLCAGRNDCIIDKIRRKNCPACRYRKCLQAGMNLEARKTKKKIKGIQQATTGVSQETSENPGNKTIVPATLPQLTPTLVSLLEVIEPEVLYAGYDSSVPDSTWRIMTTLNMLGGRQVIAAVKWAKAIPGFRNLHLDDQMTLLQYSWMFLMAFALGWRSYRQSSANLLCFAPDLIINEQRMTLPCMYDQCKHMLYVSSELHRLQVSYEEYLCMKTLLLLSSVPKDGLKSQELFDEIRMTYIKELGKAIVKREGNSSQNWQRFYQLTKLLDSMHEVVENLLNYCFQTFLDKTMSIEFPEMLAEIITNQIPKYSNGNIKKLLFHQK
Chain of Estrogen receptor (Homo sapiens) (P03372 whole entry, looked up, the tested form may be a part): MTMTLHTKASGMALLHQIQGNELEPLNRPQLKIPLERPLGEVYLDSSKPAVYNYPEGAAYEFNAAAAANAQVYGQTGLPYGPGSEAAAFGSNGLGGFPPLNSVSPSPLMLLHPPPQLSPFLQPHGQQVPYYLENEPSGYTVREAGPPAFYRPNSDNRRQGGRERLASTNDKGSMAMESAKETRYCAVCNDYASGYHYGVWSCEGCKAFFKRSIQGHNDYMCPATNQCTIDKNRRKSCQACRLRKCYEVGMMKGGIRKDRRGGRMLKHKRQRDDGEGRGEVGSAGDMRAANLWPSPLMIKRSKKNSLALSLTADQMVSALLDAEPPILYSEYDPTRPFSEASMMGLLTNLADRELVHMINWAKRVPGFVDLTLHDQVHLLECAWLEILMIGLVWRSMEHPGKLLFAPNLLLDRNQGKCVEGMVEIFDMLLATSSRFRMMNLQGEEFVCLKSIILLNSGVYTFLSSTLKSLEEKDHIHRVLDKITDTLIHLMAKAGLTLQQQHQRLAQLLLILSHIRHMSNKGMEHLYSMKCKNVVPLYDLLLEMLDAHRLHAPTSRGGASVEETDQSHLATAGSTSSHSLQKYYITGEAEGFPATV
Chain of Nuclear receptor subfamily 1 group I member 3 (Homo sapiens) (Q14994 whole entry, looked up, the tested form may be a part): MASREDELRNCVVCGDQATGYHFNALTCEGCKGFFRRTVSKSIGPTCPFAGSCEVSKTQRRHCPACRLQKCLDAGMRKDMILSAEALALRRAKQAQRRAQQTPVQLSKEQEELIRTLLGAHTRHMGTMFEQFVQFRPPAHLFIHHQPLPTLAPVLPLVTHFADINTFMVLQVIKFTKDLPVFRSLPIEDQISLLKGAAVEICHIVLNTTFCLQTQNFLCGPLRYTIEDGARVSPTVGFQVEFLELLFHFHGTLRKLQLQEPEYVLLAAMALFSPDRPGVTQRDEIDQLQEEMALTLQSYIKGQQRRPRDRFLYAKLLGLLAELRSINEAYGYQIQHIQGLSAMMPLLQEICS
Chain of Bile acid receptor (Homo sapiens) (Q96RI1 whole entry, looked up, the tested form may be a part): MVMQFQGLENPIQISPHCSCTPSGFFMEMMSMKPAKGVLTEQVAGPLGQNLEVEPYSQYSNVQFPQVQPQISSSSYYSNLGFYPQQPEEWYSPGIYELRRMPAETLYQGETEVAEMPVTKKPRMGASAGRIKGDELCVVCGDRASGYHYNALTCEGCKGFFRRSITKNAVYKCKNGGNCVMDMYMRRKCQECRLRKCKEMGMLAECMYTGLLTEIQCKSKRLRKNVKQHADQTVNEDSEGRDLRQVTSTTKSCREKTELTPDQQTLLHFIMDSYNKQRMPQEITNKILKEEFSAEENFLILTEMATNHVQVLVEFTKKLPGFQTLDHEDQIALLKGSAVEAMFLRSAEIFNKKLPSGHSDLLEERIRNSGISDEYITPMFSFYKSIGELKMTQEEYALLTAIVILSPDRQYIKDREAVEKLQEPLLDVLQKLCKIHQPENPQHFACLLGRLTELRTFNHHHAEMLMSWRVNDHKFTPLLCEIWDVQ

CCOP(=S)(OCC)SCSc1cc(Cl)ccc1Cl
inactive: [1] | [2] | [3] | [4] | [5] | [6] | [7] | [8] | [9] | [10] | [11]

ClCc1ccccc1Cl
active: [1] 120 µM | [7] 100 µM
inactive: [2] | [3] | [4] | [12] | [5] | [6] | [10] | [13]

O=C(CBr)c1ccc(O)cc1
inactive: [1] | [2] | [3] | [12] | [5] | [6] | [10] | [13]

CCOC(=O)OC1=C(c2cc(C)ccc2C)C(=O)NC12CCC(OC)CC2 (stereo unspecified)
inactive: [1] | [2] | [3] | [4] | [12] | [5] | [6] | [9] | [14] | [15] | [16] | [17]

c1ccc2sc(SNC3CCCCC3)nc2c1
inactive: [1] | [3] | [12] | [5] | [7] | [8] | [9] | [14] | [10] | [15] | [17]
active: [2] 148 µM | [6] 34.4 µM

O=[N+]([O-])c1cc([As](=O)(O)O)ccc1O
inactive: [1] | [3] | [12] | [5] | [6] | [7] | [9] | [18] | [14] | [11] | [17]

CCN(CC)C(=O)C(Cl)=C(C)OP(=O)(OC)OC
inactive: [1] | [2] | [3] | [4] | [5] | [6] | [7] | [14]

CC(C)[C@H](C(=O)OC(C#N)c1cccc(Oc2ccccc2)c1)c1ccc(OC(F)F)cc1 (stereo partly specified)
active: [7] 1.08 µM
inactive: [1] | [3] | [4] | [12] | [5] | [6] | [8] | [18] | [14] | [11] | [13] | [15]

O=NN1CCOCC1
inactive: [1] | [2] | [3] | [4] | [12] | [5] | [6] | [7] | [9] | [14] | [11]

CC(c1ccccc1)(c1ccc(O)cc1)c1ccc(O)cc1
inactive: [1] | [3] | [4] | [5] | [6] | [18] | [10] | [13] | [15]
active: [2] 13.2 µM | [12] 16.9 µM | [9] 0.145 µM | [14] 15 µM | [16] 12.5 µM
